From PubChem BioAssay (Tox21)
Results filed as inconclusive are left out. Calls of active or inactive are those of the source. Unless noted, the call rests on the fitted dose curve.

Experiments:
[1] = Nuclear factor erythroid 2-related factor 2/antioxidant responsive element (Nrf2/ARE) small molecule agonists: qHTS cell viability counter screen in human keratinocytes (AID 1919968; active means well fitted curve in the direction sought with a large enough effect in the repeat runs; an effect the other way counts as inactive or inconclusive; further: nearly all actives have a fitted effect of over 55% in size)
Outline: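 Parallel cytotoxicity read: KeratinoSens HaCaT cells, compound treatment 23 h, viability by CellTiter-Fluor fluorescence 1 h post-reagent.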

[2] = Nuclear factor erythroid 2-related factor 2/antioxidant responsive element (Nrf2/ARE) small molecule agonists: luciferase reporter gene qHTS assay in human keratinocytes (AID 1919969); further: nearly all actives have a fitted effect of over 35% in size
[3] = molecular target: Gonadotropin-releasing hormone receptor (Homo sapiens) (UniProt P30968); assay: Human gonadotropin-releasing hormone receptor (GnRHR) small molecule agonists, calcium flux assay in GnRHR-HEK293 cells (AID 1920063); further: nearly all actives have a fitted effect of over 35% in size
Sequence of Gonadotropin-releasing hormone receptor (Homo sapiens) (P30968 whole entry, looked up): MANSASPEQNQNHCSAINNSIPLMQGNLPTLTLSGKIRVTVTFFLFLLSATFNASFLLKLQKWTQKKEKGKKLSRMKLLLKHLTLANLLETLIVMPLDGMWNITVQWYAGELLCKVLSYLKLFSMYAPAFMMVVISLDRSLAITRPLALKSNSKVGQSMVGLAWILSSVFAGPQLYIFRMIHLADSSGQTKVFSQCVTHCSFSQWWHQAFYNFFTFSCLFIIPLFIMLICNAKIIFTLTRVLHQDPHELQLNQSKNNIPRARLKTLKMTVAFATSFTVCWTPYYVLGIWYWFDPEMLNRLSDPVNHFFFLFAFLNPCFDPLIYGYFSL
Outline: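 Calcium flux, agonist mode, human GnRHR stably integrated in HEK293; dye 1 h at 37 C before compound; Ex/Em=480/540 kinetic read, 3 min; 15 concentrations, triplicate.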

[4] = molecular target: KiSS-1 receptor (Homo sapiens) (UniProt Q969F8); assay: Human kisspeptin (KISS1R) small molecule agonists, calcium flux assay in KISS1R-HEK293 cells (AID 1920064; active means well fitted curve in the direction sought with a large enough effect in the repeat runs; an effect the other way counts as inactive or inconclusive)
Sequence of KiSS-1 receptor (Homo sapiens) (Q969F8 whole entry, looked up): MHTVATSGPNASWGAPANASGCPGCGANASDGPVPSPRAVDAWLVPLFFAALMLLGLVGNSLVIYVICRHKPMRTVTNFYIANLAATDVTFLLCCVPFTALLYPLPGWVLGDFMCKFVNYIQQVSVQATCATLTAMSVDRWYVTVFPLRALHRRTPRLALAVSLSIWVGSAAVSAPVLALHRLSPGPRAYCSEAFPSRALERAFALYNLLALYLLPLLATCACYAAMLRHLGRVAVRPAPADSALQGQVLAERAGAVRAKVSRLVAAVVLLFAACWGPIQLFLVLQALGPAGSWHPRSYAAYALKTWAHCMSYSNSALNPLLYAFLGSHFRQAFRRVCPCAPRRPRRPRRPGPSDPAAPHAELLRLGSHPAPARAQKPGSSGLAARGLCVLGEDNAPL
Outline: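 Triplicate 15-concentration series were applied to dye-loaded human KISS1R HEK293 cells, and agonist-evoked calcium fluorescence was captured for 3 min.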

[5] = G protein-coupled receptor (GPCR) small molecule agonists, calcium flux assay: HEK293 wild type cell line counter screen (AID 1920065)
Outline: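 Non-specific calcium responders were flagged by adding DMSO-dissolved compounds to dye-loaded cells and reading 480/540 nm fluorescence each second for 3 min; ATP served as positive control.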

[6] = p53 small molecule agonists, cell-based qHTS assay with rat liver microsomes (AID 1963578)
Outline: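 Compound in DMSO added to p53RE-bla cells 5 h post-plating; rat microsomes/NADPH 0.5 mg/mL final; 16 h, 37 C; LiveBLAzer 2 h RT.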

[7] = p53 small molecule agonists, cell-based qHTS assay with human liver microsomes: qHTS cell viability counter screen (AID 1963579); further: nearly all actives have a fitted effect of over 45% in size
Outline: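 HLM-supplemented (0.5 mg/mL final) and NADPH-supplemented (0.5 mg/mL final) p53RE-bla cultures, 4,000 cells per well, were dosed with compounds in DMSO for 16 h at 37 C; luminescent ATP detection (CellTiter-Glo, 30 min, room temperature) quantified surviving cells.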

[8] = p53 small molecule agonists, cell-based qHTS assay with rat liver microsomes: qHTS cell viability counter screen (AID 1963580); further: nearly all actives have a fitted effect of over 45% in size
Outline: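 After the beta-lactamase ratio was read, CellTiter-Glo was added to the same wells and luminescence measured at 30 min; cells had been treated 16 h at 37 C with compounds, rat liver microsomes and NADPH (0.5 mg/mL final each).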

[9] = p53 small molecule agonists, cell-based qHTS assay: qHTS cell viability counter screen (AID 1963581); further: nearly all actives have a fitted effect of over 45% in size
Outline: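 Multiplexed with the reporter read, a CellTiter-Glo step (30 min, room temperature) gauges ATP-based viability of HCT-116 p53RE-bla cells after 16 h compound incubation at 37 C.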

[10] = p53 small molecule agonists, cell-based qHTS assay (AID 1963582; active means well fitted activation curve with a large enough effect in the signal ratio in the repeat runs, not every such curve was filed as active; the % refers to the signal ratio)
Outline: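 Beta-lactamase reporter cells (p53RE-bla) treated with compounds for 16 h at 37 C; FRET substrate, 2 h, room temperature; fluorescence intensity.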

[11] = molecular target: 5-hydroxytryptamine receptor 2A (Homo sapiens) (UniProt P28223); assay: 5-hydroxytryptamine receptor 2A (HTR2A) small molecule antagonists, cell-based qHTS assay (AID 1963586); further: nearly all actives have a fitted effect of over 45% in size
Sequence of 5-hydroxytryptamine receptor 2A (Homo sapiens) (P28223 whole entry, looked up): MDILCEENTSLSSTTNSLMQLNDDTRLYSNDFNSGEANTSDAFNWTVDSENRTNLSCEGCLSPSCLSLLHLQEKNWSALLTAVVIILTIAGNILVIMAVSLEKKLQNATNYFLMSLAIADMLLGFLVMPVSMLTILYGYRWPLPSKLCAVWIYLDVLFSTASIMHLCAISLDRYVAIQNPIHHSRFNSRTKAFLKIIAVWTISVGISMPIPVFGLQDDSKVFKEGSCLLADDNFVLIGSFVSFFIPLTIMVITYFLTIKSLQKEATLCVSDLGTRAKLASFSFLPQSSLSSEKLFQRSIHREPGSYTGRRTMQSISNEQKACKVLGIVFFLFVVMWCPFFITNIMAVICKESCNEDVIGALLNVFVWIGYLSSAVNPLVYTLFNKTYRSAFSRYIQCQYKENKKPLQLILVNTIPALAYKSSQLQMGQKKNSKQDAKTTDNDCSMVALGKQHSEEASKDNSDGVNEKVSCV
Outline: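 CHO cells stably expressing human HTR2A were plated for 18 h at 37 C, then loaded with calcium dye for 1 h. Compounds were preincubated 5 min at room temperature before DOI (4 nM solution) was added. Kinetic fluorescence was read for 3 min.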

[12] = molecular target: 5-hydroxytryptamine receptor 2A (Homo sapiens) (UniProt P28223); assay: 5-hydroxytryptamine receptor 2A (HTR2A) small molecule agonists, cell-based qHTS assay (AID 1963587); further: nearly all actives have a fitted effect of over 30% in size
Outline: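 CHO cells stably expressing human HTR2A, plated 18 h, loaded with calcium dye 1 h at 37 C. Agonist mode: compounds added and intracellular calcium fluorescence recorded kinetically for 2 min at 1 sec intervals.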

[13] = molecular target: Muscarinic acetylcholine receptor M1 (Homo sapiens) (UniProt P11229); assay: Cholinergic receptor muscarinic 1 (CHRM1) small molecule antagonists, cell-based qHTS assay (AID 1963588); further: nearly all actives have a fitted effect of over 40% in size
Sequence of Muscarinic acetylcholine receptor M1 (Homo sapiens) (P11229 whole entry, looked up): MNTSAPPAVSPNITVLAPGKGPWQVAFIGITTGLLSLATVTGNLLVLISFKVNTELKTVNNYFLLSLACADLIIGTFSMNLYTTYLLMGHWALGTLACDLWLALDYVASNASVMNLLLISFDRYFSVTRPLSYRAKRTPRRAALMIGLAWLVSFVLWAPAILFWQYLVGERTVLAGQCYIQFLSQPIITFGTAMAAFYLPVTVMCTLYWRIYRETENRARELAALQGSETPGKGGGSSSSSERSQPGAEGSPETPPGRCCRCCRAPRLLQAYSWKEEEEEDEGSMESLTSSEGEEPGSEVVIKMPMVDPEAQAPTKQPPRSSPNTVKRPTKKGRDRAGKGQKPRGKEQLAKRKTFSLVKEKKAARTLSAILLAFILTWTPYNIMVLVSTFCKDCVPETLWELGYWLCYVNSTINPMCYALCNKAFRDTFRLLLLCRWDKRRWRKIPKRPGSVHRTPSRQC
Outline: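 Compounds were tested at 15 concentrations in three independent runs. Dye-loaded CHRM1-CHO cells were exposed 5 min at room temperature before stimulation by acetylcholine added at 50nM. Intracellular calcium was read kinetically on FDSS for 3 min.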

[14] = molecular target: Muscarinic acetylcholine receptor M1 (Homo sapiens) (UniProt P11229); assay: Cholinergic receptor muscarinic 1 (CHRM1) small molecule agonists, cell-based qHTS assay (AID 1963589); further: nearly all actives have a fitted effect of over 35% in size
Outline: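 qHTS, 15-point titration, 3 independent runs: compounds pin-transferred onto dye-loaded CHRM1-CHO cells (human M1), calcium fluorescence followed every second to detect agonism.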

[15] = cAMP Responsive Elements (CRE) small molecule agonists, cell-based qHTS assay (AID 1963590)
Outline: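 Quantitative HTS for CRE agonists: HEK 293T CRE-bla cells, overnight plating, 3 h compound incubation at 37 C/5% CO2, then 2 h room-temperature LiveBLAzer B/G FRET substrate loading.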

[16] = molecular target: Beta-2 adrenergic receptor (Homo sapiens) (UniProt P07550); assay: Adrenergic beta2 receptor (ADRB2) small molecule antagonists, cell-based qHTS assay (AID 1963592); further: series mostly up to about 92 µM; nearly all actives have a fitted effect of over 50% in size
Sequence of Beta-2 adrenergic receptor (Homo sapiens) (P07550 whole entry, looked up): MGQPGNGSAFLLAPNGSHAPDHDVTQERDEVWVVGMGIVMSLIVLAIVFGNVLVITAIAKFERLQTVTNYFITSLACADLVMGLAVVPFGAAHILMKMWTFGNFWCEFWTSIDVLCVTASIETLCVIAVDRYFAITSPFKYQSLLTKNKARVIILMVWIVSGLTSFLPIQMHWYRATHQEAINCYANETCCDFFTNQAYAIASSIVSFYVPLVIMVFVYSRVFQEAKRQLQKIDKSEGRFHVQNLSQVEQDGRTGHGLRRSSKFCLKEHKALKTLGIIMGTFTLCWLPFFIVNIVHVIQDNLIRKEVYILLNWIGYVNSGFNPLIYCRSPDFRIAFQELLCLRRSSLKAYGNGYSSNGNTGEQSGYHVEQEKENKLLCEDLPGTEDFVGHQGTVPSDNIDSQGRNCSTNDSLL
Outline: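 Assay format: CHO-ADRB2 cells, 18-20hr seeding at 37C/5% CO2, then compound plus 1nM isoproterenol agonist mix for 0.5hr RT. Homogeneous time-resolved fluorescence cAMP detection after 1hr, expressed as 665/615 nm ratio.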

[17] = molecular target: D(2) dopamine receptor (Homo sapiens) (UniProt P14416); assay: Dopamine D2 receptor (DRD2) small molecule agonists, cell-based qHTS assay (AID 1963594); further: nearly all actives have a fitted effect of over 35% in size
Sequence of D(2) dopamine receptor (Homo sapiens) (P14416 whole entry, looked up): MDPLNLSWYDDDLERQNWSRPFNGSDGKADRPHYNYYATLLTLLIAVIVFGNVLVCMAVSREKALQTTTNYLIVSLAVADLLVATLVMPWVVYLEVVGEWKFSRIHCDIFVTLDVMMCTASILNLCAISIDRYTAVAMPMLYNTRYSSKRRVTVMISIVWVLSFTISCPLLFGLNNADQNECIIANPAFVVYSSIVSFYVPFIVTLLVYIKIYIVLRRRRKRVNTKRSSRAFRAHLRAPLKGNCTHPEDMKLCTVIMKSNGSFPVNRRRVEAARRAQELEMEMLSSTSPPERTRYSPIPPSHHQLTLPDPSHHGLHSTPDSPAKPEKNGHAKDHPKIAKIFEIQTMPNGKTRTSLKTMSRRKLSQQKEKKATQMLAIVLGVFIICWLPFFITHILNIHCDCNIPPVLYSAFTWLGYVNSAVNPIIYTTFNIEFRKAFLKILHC
Outline: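 HEK293 cells stably expressing human DRD2, pre-treated with PDE inhibitor Ro20-1724 (0.1 mM final) and compound 10 min at room temperature, then stimulated with NKH477 (200nM […]) for 30 min. cAMP read by HTRF (665/620 nm).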

[18] = molecular target: D(2) dopamine receptor (Homo sapiens) (UniProt P14416); assay: Dopamine D2 receptor (DRD2) small molecule antagonists, cell-based qHTS assay (AID 1963595; active means well fitted inhibition curve with a large enough effect in the signal ratio in the repeat runs, with a control signal flat; the % refers to the signal ratio)
Outline: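 Cells were plated and grown for 24 h at 37 °C. Ro20-1724 (0.1 mM final) went in first, then compound for 10 min. NKH477 (200 nM) with quinpirole (12 nM) followed for 30 min at RT, then HTRF detection reagents for 1 h.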

[19] = p53 small molecule agonists, cell-based qHTS assay with human liver microsomes (AID 1963577);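 further: p53 response element beta-lactamase reporter cells with liver microsomes plus NADPH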
Outline: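 Reporter activation was measured by LiveBLAzer fluorescence intensity in p53RE-bla cells, which had been exposed to compounds for 16 h at 37 C alongside 0.5 mg/mL human liver microsomes and 0.5 mg/mL NADPH (final concentrations).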

[20] = cAMP Responsive Elements (CRE) small molecule antagonists, cell-based qHTS assay (AID 1963591; active means well fitted inhibition curve with a large enough effect in the signal ratio in the repeat runs, not every such curve was filed as active; the % refers to the signal ratio)
Outline: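 Fluorescence intensity from cleaved LiveBLAzer B/G substrate (2 h, room temperature) quantified CRE-bla activity in HEK 293T cells exposed 3 h to compound with 0.25 uM final NKH477.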

Measured: Potency

CCOC(=O)CCC(=O)OCC
inactive: [1] | [2] | [3] | [4] | [5] | [6] | [7] | [8] | [9] | [10] | [11] | [12] | [13] | [14] | [15] | [16] | [17] | [18]

CCC(=O)O[C@]1(C(=O)SCF)[C@H](C)C[C@H]2[C@@H]3C[C@H](F)C4=CC(=O)C=C[C@]4(C)[C@@]3(F)[C@@H](O)C[C@@]21C
inactive: [1] | [2] | [3] | [4] | [5] | [19] | [8] | [9] | [11] | [12] | [13] | [14] | [20] | [16] | [17] | [18]

COc1cc(OC)cc(OC)c1
inactive: [1] | [2] | [3] | [4] | [5] | [19] | [9] | [11] | [12] | [13] | [14] | [15] | [20] | [17] | [18]

CCCCOC(=O)[C@@H](C)Oc1ccc(Oc2ccc(C(F)(F)F)cn2)cc1
inactive: [1] | [2] | [3] | [4] | [5] | [6] | [7] | [8] | [9] | [10] | [11] | [12] | [13] | [14] | [20] | [16] | [17] | [18]

Cc1ccccc1C#N
inactive: [1] | [2] | [3] | [4] | [5] | [19] | [7] | [9] | [10] | [11] | [12] | [14] | [20] | [16] | [17] | [18]

CN1C(C)(C)CCCC1(C)C
inactive: [1] | [2] | [3] | [4] | [5] | [6] | [7] | [8] | [9] | [10] | [11] | [12] | [13] | [14] | [20] | [16]

CCC(CO)(CO)COCC(CC)(CO)CO
inactive: [1] | [2] | [3] | [4] | [5] | [6] | [7] | [8] | [9] | [10] | [11] | [12] | [13] | [14] | [20] | [16] | [17] | [18]
